# Measured values reported in PubChem BioAssay.
# Calls of active or inactive are those of the source. Unless noted, the rule behind the calls is not given here.
# Key:
# [1] = resazurin metabolic signal in HepG2 cells – cell-based, resazurin fluorescence, 24 h, PK04 Diversity Set, profiling panel (AID 1172); conditions: HepG2 viability, higher = more signal; note: test concentration not given here
# [2] = budding yeast growth changes without added modifier – OD600, strain BY4716, 24 h, basal condition, primary screen (AID 1173); conditions: S. cerevisiae BY4716 growth, OD600, 24 h; higher = more signal, called active from +8 up or from −8 down
# [3] = viability profiling in MM1S myeloma cells – cell-based, resazurin fluorescence, basal, 24 h, PK04 Diversity Set, profiling panel (AID 1174); conditions: higher = more signal, called active from +8 up or from −8 down;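 note: MM1S multiple myeloma cell line; test concentration not given here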
# [4] = molecular target: Dihydroorotate dehydrogenase (quinone), mitochondrial (Plasmodium falciparum (isolate 3D7)) (UniProt Q08210); test: inhibition of P. falciparum DHODH – biochemical, C-terminal His tag, absorbance 600 nm, primary screen (AID 1175); conditions: PfDHODH enzyme, DCIP absorbance 600 nm; higher = more signal, called active from +8 up or from −8 down;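 note: recombinant parasite enzyme with a five histidine tag at its C terminus; test concentration not given here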
# [5] = inhibition of PAO1 biofilm formation – strain PAO1, LB-PBS medium, absorbance 600 nm, primary screen (AID 1176); note: test concentration not given here; conditions: P. aeruginosa PAO1 growth/biofilm, A600, 12 h; higher = more signal
# [6] = growth modulation of vineyard yeast isolate – strain RM11-1a, OD600, basal, 24 h, primary screen (AID 1177);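 note: cultures grown under basal conditions with no added stressor; test concentration not given here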; conditions: S. cerevisiae RM11-1a growth, OD600, 24 h; higher = more signal, called active from +8 up or from −8 down
# [7] = growth of efflux-deficient E. coli DRC39 – strain DRC39, OD650, 24 h, E. coli filamentation inducers, primary screen (AID 1178);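 note: growth measured as culture turbidity by optical density at 650 nm; test concentration not given here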; conditions: E. coli DRC39 acrAB, higher = more signal, called active from +8 up or from −8 down
# [8] = growth of efflux-deficient E. coli DRC39 – strain DRC39, OD650, 48 h, E. coli filamentation inducers, primary screen (AID 1179);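 note: screen aims at cell division blockers that make cells filament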; conditions: E. coli DRC39 delta-acrAB growth, higher = more signal, called active from +8 up or from −8 down
# [9] = viability profiling in RPMI8226 myeloma cells – cell-based, resazurin fluorescence, basal, 24 h, PK04 Diversity Set, profiling panel (AID 1180); conditions: higher = more signal;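 note: RPMI8826 multiple myeloma cell line at 5000 cells per well; test concentration not given here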
# [10] = molecular target: E3 ubiquitin-protein ligase XIAP (Homo sapiens) (UniProt P98170); test: small molecules binding XIAP protein – biophysical, small-molecule microarray, fluorescence 635 nm, primary screen (AID 1181); conditions: higher = more signal;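 note: score merges 667 nm emission and signal to noise over triplicate slides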
# Chain of E3 ubiquitin-protein ligase XIAP (Homo sapiens) (P98170 whole entry, looked up): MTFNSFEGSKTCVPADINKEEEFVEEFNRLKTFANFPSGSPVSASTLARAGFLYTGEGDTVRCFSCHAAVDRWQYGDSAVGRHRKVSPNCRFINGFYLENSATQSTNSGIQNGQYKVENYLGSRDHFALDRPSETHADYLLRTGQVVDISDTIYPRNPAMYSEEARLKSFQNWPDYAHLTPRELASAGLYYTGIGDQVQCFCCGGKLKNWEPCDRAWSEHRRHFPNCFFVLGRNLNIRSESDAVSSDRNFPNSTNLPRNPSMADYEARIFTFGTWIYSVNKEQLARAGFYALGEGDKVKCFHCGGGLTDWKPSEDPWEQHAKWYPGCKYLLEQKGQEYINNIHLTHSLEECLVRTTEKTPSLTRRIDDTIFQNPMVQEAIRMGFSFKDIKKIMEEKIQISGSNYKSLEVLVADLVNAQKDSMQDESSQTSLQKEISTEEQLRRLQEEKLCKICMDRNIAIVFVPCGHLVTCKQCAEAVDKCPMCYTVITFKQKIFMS
# Chain of Dihydroorotate dehydrogenase (quinone), mitochondrial (Plasmodium falciparum (isolate 3D7)) (Q08210 whole entry, looked up): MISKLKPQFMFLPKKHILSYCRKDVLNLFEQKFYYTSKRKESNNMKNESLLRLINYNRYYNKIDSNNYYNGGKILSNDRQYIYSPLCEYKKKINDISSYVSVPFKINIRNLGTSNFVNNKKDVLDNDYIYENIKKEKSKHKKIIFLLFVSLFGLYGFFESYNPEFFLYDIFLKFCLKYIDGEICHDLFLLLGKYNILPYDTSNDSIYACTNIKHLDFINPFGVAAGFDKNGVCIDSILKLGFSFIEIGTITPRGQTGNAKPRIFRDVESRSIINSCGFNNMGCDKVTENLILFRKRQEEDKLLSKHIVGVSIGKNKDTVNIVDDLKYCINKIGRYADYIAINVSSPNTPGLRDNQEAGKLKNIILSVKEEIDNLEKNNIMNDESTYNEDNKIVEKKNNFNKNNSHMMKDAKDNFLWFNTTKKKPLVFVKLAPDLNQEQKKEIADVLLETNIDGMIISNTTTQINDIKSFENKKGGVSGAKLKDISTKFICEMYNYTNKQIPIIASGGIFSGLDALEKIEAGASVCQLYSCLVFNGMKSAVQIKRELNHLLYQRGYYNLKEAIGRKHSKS
SMILES,z-score [1],z-score [2],z-score [3],composite z-score [4],z-score [5],z-score [6],z-score [7],z-score [8],z-score [9],composite z-score [10]
COC(=O)C[C@H]1O[C@]2(C(=O)N(Cc3ccccc3)c3ccc(NC(C)=O)cc32)[C@@H](C)[C@@H]1[Si](C)(C)c1ccc(OC)cc1,-1.11,0.457 (inactive),-1.33 (inactive),1.45 (inactive),-0.602 (inactive),0.952 (inactive),-0.871 (inactive),-0.69 (inactive),-0.681,-0.227
O=C(CS)NCCCCCCNC(=O)[C@H]1C[C@H]2C(=O)NCC(=O)N2[C@H]1c1ccc(O)cc1,-0.0808,0.309 (inactive),-0.722 (inactive),-0.864 (inactive),0.395 (inactive),-0.14 (inactive),-0.389 (inactive),-0.405 (inactive),-0.521,0.102
COc1cccc(C(=O)O[C@H]2CC[C@]3(C)C4=C(CCC3C2(C)C)[C@]2(C)CC[C@H]([C@H](C)CCCC(C)C)[C@@]2(C)CC4)c1 (stereo not given in full),0.514,-0.488 (inactive),0.697 (inactive),-2.17 (inactive),0.671 (inactive),-1.62 (inactive),0.621 (inactive),1.18 (inactive),0.815,0.132
C=CCOC(=O)[C@@H]1[C@H]2C(=O)O[C@H](c3ccccc3)[C@H](c3ccccc3)N2[C@H](c2ccc(OCCOC(=O)[C@@H]3C[C@@H]4C(=O)N[C@@H](Cc5ccccc5)C(=O)N4[C@@H]3c3cccc(OCCO)c3)cc2)[C@@]12C(=O)Nc1ccc(I)cc12,0.134,1.94 (inactive),0.375 (inactive),-0.0168 (inactive),2.17 (inactive),2.94 (inactive),0.421 (inactive),-0.463 (inactive),0.318,0.434
CC(C)C[C@@H]1NC(=O)[C@H]2C[C@@H](C(=O)NCCCCCCNC(=O)CS)[C@@H](c3cccc(OCCO)c3)N2C1=O,0.808,-0.632 (inactive),0.259 (inactive),-0.625 (inactive),-0.145 (inactive),0.652 (inactive),0.941 (inactive),1.08 (inactive),-0.258,0.356
CCCN1C(=O)[C@]2(COC(c3ccc(OCCCO)cc3)=N2)Cc2ccccc21,0.0036,-1.69 (inactive),-0.543 (inactive),-0.238 (inactive),-0.152 (inactive),0.235 (inactive),-0.011 (inactive),-0.0774 (inactive),-0.454,-0.195
Cc1ccc(S[C@]2(C(=O)NCc3ccccc3)CC(=O)N(Cc3ccccc3Cl)[C@@H]2c2ccc(CO)cc2I)cc1,1.21,-3.45 (inactive),-3.03 (inactive),-1.82 (inactive),0.531 (inactive),-1.07 (inactive),0.321 (inactive),0.439 (inactive),-2.02,-0.136
C=C[C@H](COC(C)=O)N(Cc1ccc(OC(C)=O)c(OC)c1)S(=O)(=O)c1ccc(Br)cc1,0.203,-0.533 (inactive),0.427 (inactive),-1.24 (inactive),-0.152 (inactive),0.318 (inactive),1.65 (inactive),2.5 (inactive),0.798,-0.162
CC(C)(C)N1CC=CC23O[C@@H]4C=CCOC(=O)[C@@H]4[C@H]2C(=O)N(CCCCCO)[C@@H]3C1=O (stereo not given in full),-0.308,0.285 (inactive),-0.728 (inactive),-0.0531 (inactive),0.0962 (inactive),-0.0325 (inactive),-1.09 (inactive),-1.2 (inactive),-0.867,0.333
O=C(OCCF)C1=CCC(c2cccc(Cl)c2)O1 (stereo not given),-0.185,-2.59 (inactive),0.0509 (inactive),-1.71 (inactive),-0.212 (inactive),-1.56 (inactive),-0.18 (inactive),0.443 (inactive),0.122,0.0176
COC(=O)c1c(CC[C@@H](CO)NC(=O)N[C@@H](Cc2ccccc2)Cn2cc(C3(O)CCCCC3)nn2)oc(C(C)=O)c1C(=O)OC,-0.172,-3.95 (inactive),1.37 (inactive),-4.08 (inactive),-0.452 (inactive),-2.6 (inactive),1.05 (inactive),0.874 (inactive),0.428,0.0762
CCCCC(O)C1C=CC2C(=O)N(C3CCCCC3)C(=O)C2N1Nc1ccc(OC)cc1 (stereo not given),-0.414,-2.57 (inactive),-0.496 (inactive),1.12 (inactive),0.89 (inactive),0.669 (inactive),-1.01 (inactive),-0.584 (inactive),-0.369,0.0617
COC(=O)[C@@]1(Cc2ccc(OC)cc2)[C@H]2c3cc(C(=O)N4CCCC4)n(CCc4c[nH]c5cc(F)ccc45)c3C[C@H]2CN1C(=O)c1ccccc1,-0.679,1.15 (inactive),-0.502 (inactive),0.461 (inactive),0.964 (inactive),0.473 (inactive),-0.29 (inactive),-0.141 (inactive),-0.642,0.172
CN(C)CCCNC(=O)[C@@]1(Cc2ccccc2I)c2ccccc2C(=O)N(Cc2ccccc2C(F)(F)F)[C@H]1c1ccc(CO)cc1,-6.04,-6.8 (inactive),-7.53 (inactive),0.35 (inactive),0.0993 (inactive),0.653 (inactive),-0.299 (inactive),0.247 (inactive),-4.01,-0.288
O=C1C2C=CC(C(O)c3ccc(F)cc3)N(Nc3ccccc3)C2C(=O)N1c1ccccc1 (stereo not given),-1.24,-3.05 (inactive),-1.33 (inactive),0.485 (inactive),0.888 (inactive),0.723 (inactive),-0.811 (inactive),0.128 (inactive),-0.535,-0.229
[N-]=[N+]=NCc1ccccc1C[C@]1(C(=O)NCC(O)CO)N=C(c2ccc(OCCCO)cc2)O[C@H]1c1ccccc1N=[N+]=[N-] (stereo not given in full),0.207,0.664 (inactive),-0.403 (inactive),1.83 (inactive),0.208 (inactive),2.8 (inactive),1.22 (inactive),0.0128 (inactive),-0.986,-0.0057
O=C1OCCC=C[C@H]2OC34C=CCN(Cc5ccccc5)C(=O)[C@H]3N(CCCO)C(=O)[C@@H]4C12 (stereo not given in full),0.35,-0.625 (inactive),1.33 (inactive),-1.01 (inactive),0.152 (inactive),-0.0921 (inactive),-0.638 (inactive),0.129 (inactive),0.165,-0.0116
CCOC(=O)C[C@H]1[C@H](OC(=O)c2ccc(-c3ccccc3)cc2)[C@@H](NC(=O)c2ccc3ccccc3c2)c2cc(OCCCO)ccc2N1C(=O)Cc1ccc(OC)cc1,0.339,-0.461 (inactive),0.158 (inactive),-0.173 (inactive),-0.501 (inactive),-0.169 (inactive),0.281 (inactive),0.454 (inactive),0.507,0.144
Cc1c(NC(=O)CC#N)c(=O)n(-c2ccccc2)n1C,1.02,-0.267 (inactive),1.07 (inactive),-0.544 (inactive),0.531 (inactive),-1.25 (inactive),1.37 (inactive),1.47 (inactive),0.526,0.0345
CC(C)N1CC=CC23O[C@@H]4C=CCOC(=O)[C@@H]4[C@H]2C(=O)N(CCO)[C@@H]3C1=O (stereo not given in full),0.545,0.684 (inactive),0.813 (inactive),-1.12 (inactive),0.0683 (inactive),0.445 (inactive),0.173 (inactive),0.0539 (inactive),0.393,0.0368
CC(=O)Nc1cc(Br)ccc1C(=O)O,-0.128,0.311 (inactive),0.161 (inactive),-0.398 (inactive),-0.103 (inactive),-0.129 (inactive),-0.141 (inactive),-0.535 (inactive),0.357,-0.239
C=CC[C@]1(C(=O)N2CCOCC2)N=C(c2ccc(OCCCO)cc2)O[C@H]1c1ccccc1,0.318,-1.4 (inactive),-0.0524 (inactive),0.373 (inactive),1.17 (inactive),-0.594 (inactive),0.14 (inactive),0.122 (inactive),0.335,-0.031
O=C/C=C/c1ccc(Cl)cc1,-0.831,-18 (active),-0.832 (inactive),-1.96 (inactive),0.475 (inactive),-4.94 (inactive),0.3 (inactive),0.782 (inactive),-0.81,-0.134
CN(C)CCCCNC(=O)[C@H]1C[C@H]2C(=O)N[C@@H](Cc3ccccc3)C(=O)N2[C@H]1c1ccc(O)cc1,-0.0562,-0.5 (inactive),-0.0866 (inactive),-16.7 (active),2.86 (inactive),0.466 (inactive),-0.539 (inactive),-0.855 (inactive),-0.0845,0.0256
COCCOC(=O)N1C(=O)[C@@]2(c3cc(C#CCC(C(=O)OC)C(=O)OC)ccc31)[C@H](C(=O)N1CCN(c3ncccn3)CC1)[C@H]1C(=O)O[C@H](c3ccccc3)[C@H](c3ccccc3)N1[C@@H]2c1ccc(OCCO)cc1,1.36,0.539 (inactive),0.724 (inactive),-0.432 (inactive),3.48 (inactive),1.84 (inactive),0.272 (inactive),0.106 (inactive),1.32,0.0838
CC(C)CNC(=O)[C@@]1(c2ccc([N+](=O)[O-])cc2)CC(=O)N(CC23CC4CC(CC(C4)C2)C3)[C@@H]1c1ccc(CO)cc1,-1.69,-0.565 (inactive),-2.08 (inactive),-1.23 (inactive),0.913 (inactive),-0.813 (inactive),0.629 (inactive),1.25 (inactive),-3.32,-0.193
